Screen size: about 58,000 sequences; about 4,100 (7.1%) were called active. Rule as the data show it: active = GI50 up to about 1.1 µM and inactive = higher. The list is a sample of the results. Measured potencies and affinities stand elsewhere.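 1) Cells in 96-well plates. 2) Compound, 48 h, 5 concentrations. 3) Linear interpolation between surrounding doses. 4) Unreached endpoint = highest concentration. GI50 is the concentration that inhibits growth by half.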

This assay deals with U-251. The experiment in a line: NCI tumour cell line growth inhibition, 48 h.
“[Bis(aminomethyl)diethylsilane]tetrachloroplatinum(IV), CHEMBL2146203” had a GI50 of 2 µM.

For the substance “[Bis(aminomethyl)pentamethylenesilane]tetrachloropaltinum(IV), CHEMBL2146204”, the GI50 was determined as 2.94 µM.

“[Bis(aminomethyl)tetramethylenesilane]tetrachloropaltinum(IV), CHEMBL2146189” registered a GI50 of 3.59 µM.

Substance “[Bis(aminomethyl)ethylmethylsilane]tetrachloroplatinum(IV), CHEMBL2146192” gave a GI50 of 6.07 µM.

For the substance CISPLATIN, CHEMBL11359, the GI50 stood at 1.92 µM.

“cis-Bis[[(trimethylsilyl)methyl]amino]tetrachloroplatinum(IV), CHEMBL2146191” registered a GI50 of 14.9 µM.

Turning to “[Bis(aminomethyl)dimethylsilane]dichloroplatinum (II), CHEMBL2146201”, the GI50 was determined as 33.5 µM.

For “[Bis(aminomethyl)tetramethylenesilane]dichloropaltinum(II), CHEMBL2146205”, the GI50 worked out at 30.3 µM.

Take “[Bis(aminomethyl)dimethylsilane]tetrachloroplatinum(IV), CHEMBL2146190”: the GI50 amounted to 9.42 µM.

“mu-(1,7-nanodiamine-N,N')bis-(cis-aminedichloroplatimum (II)), CHEMBL2146215” came in with a GI50 of 10.3 µM.

Regarding “[Bis(aminomethyl)pentamethylenesilane]dichloropaltinum(II), CHEMBL2146202”, the GI50 came to 2.93 µM.

The record behind these values is ChEMBL document CHEMBL1201862, “PubChem BioAssay data set” (2004).
